Experimental data: PubChem BioAssay AID588501 (NMMLSC, 2011)
Hit rate of the full screen: of about 360,000 compounds, about 420 (0.12%) were called active. This excerpt belongs to a sample that is enriched for actives. Unmarked numbers belong to inactive results. Rule as the data show it: active = inhibition above about 30%; inconclusive = no clear call, values can overlap the other calls; inactive = below that.

Molecular target: Lethal factor (Bacillus anthracis) (UniProt P15917)
Test: anthrax lethal factor cleavage blockers – biochemical, multiplex microsphere, MLPCN library, primary screen (AID 588501); also: plate controls were buffer without enzyme for full effect and enzyme alone for no effect
Conditions: multiplex microsphere protease cleavage assay, LF; at 10 µM; hits give high values

Chain of Lethal factor (Bacillus anthracis) (P15917 whole entry, looked up): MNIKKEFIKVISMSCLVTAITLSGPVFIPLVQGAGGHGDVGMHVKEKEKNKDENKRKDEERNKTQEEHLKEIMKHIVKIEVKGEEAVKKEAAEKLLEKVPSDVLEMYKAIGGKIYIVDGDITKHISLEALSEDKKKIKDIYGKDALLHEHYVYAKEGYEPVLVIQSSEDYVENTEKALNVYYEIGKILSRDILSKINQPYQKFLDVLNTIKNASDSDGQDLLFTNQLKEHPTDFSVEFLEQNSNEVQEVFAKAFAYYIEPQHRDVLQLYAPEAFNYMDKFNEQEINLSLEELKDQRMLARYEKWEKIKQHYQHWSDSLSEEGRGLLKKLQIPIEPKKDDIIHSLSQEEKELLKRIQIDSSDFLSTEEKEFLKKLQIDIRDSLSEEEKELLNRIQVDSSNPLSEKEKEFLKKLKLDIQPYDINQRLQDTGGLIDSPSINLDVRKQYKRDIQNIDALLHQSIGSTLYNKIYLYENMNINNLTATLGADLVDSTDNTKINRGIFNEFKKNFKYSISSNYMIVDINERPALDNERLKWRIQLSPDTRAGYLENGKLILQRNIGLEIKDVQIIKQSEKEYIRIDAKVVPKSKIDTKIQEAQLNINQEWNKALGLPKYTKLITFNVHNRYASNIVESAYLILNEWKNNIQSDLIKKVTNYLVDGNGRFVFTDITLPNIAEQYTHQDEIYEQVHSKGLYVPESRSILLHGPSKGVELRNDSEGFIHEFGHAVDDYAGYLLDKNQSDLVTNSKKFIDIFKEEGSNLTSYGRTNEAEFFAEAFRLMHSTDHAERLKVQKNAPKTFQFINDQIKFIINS

SMILES | inhibition
COC(=O)C1(C(=O)OC)C/C=C\CN(S(=O)(=O)c2ccccc2[N+](=O)[O-])CCC1 | -1.4%
O=C1N[C@@H](Cc2ccccc2)C(=O)N2[C@@H]3N(S(=O)(=O)c4ccc(F)cc4)c4ccccc4[C@]3(Br)C[C@@H]12 | -0.7%
COCC(C)NCc1cc(Br)ccc1OC (stereo not drawn) | -4.9%
CCOc1cc(/C=C(/C#N)c2ccc(Cl)cc2)cc(Cl)c1OCC(=O)O | 2.5%
COc1cc(-c2nnc(Cn3cc(C(F)(F)F)ccc3=O)o2)cc(OC)c1OC | 11.3%
Cc1ccc(NC(=O)CSCC(=O)N2CCOCC2)cc1 | -4.8%
COc1ccccc1CNC(=O)c1cc(-c2cc(F)ccc2OC)n[nH]1 | -4.6%
COCc1cc(=O)[nH]c(-c2ccc(C(F)(F)F)cc2)n1 | 13.9%
O=S(=O)(Nc1cccc(-n2cnnn2)c1)c1cnc(Cl)c(Cl)c1 | 1.8%
CN(CC(=O)NCCc1ccccc1)S(=O)(=O)c1cnc[nH]1 | -0.9%
COc1cc(/C=C2\SC(=O)NC2=O)ccc1OCc1ccc(Cl)nc1 | 0.2%
O=C(NNC(=O)c1ccccc1[N+](=O)[O-])Nc1ccccc1C(F)(F)F | -1.8%
CN(C)c1ccc(/C=C2\CC3C4CC=C5CC(O)CCC5(C)C4CCC3(C)C2=O)cc1 (stereo not drawn) | 3.3%
Cc1cc(C)c2nc(SCC(=O)N(C)C3CCS(=O)(=O)C3)cc(C)c2c1 (stereo not drawn) | 0.4%
COc1cc(C(=O)NCc2ccc3c(c2)cc(C)n3C)cc(OC)c1OC | 34.6% (active)
O=C(O)c1ccc(N/N=C/c2ccc3ncccc3c2)cc1 | -1.5%
CC(=O)NCCC(=O)Nc1cc(S(=O)(=O)N2CCCCC2)ccc1Oc1cccc(C)c1 | -3.6%
Cc1ccc(CSCCNC(=O)CN(c2ccc(F)cc2)S(C)(=O)=O)cc1 | 3%
COc1ccccc1C1CCN(C(=S)Nc2ccc(Br)cc2)CC1 | 49.5% (active)
CCN(C(=O)COC(=O)c1ccccc1O)c1cccc2ccccc12 | -1.8%

SMILES | inhibition
COc1ccc(N(CC(=O)NCCSCc2cccc(Cl)c2)S(C)(=O)=O)cc1 | 34.3% (active)
CC(C)c1c(O)nc(SCCOc2ccc(Cl)cc2)[nH]c1=O | -0.5%
CCCC(NC(=O)c1ccccc1)c1nc2ccccc2n1Cc1ccc(C(=O)OC)o1 (stereo not drawn) | -3.6%
O=C(CN1CCOCC1)Nc1c(Cl)cc(Cl)cc1Cl | 3.3%
CCOC(=O)C1CCCN(S(=O)(=O)c2ccc(-n3cnnn3)c(C)c2)C1 (stereo not drawn) | 2.9%
COc1ccc(CCNC(=O)CN(c2ccccc2)S(C)(=O)=O)cc1 | 3.6%
CCn1c(CSc2nncn2-c2ccc(OC)cc2)nc2cc(S(=O)(=O)N(C)C)ccc21 | -15%
CS(=O)(=O)N(CC(=O)N1CCOCC1)c1cccc(Cl)c1Cl | -5.7%
O=C(NN1C(=O)C2CCCCC2C1=O)c1ccco1 (stereo not drawn) | 15.5%
COc1cc(NS(=O)(=O)c2ccc(NC(=O)CN3C(=O)c4ccccc4C3=O)cc2)ncn1 | -2.5%
COc1ccc(Br)cc1CN(C)CC(=O)Nc1cc(Cl)cc(Cl)c1 | -3.4%
C=CCNC(=O)/C=C/c1ccc(C(C)C)cc1 | -1.4%
CCOC(=O)C1CCCN(C(=O)c2ccc(N(C)C)cc2)CC1 (stereo not drawn) | -1.5%
O=C(COc1ccc(Cl)cc1)NCc1nnc(SCC(=O)NCC2CCCO2)o1 (stereo not drawn) | -1%
O=S(=O)(NC1CCCC1)c1ccc(-n2cnnn2)cc1 | -2%
O=[N+]([O-])c1ccc(NC(=S)N2CCN(c3ccccn3)CC2)cc1 | 1.1%
COc1ccc(-c2[nH][nH]c(=O)c2NC(=O)c2ccc([N+](=O)[O-])cc2)cc1 | 6.4%
COc1c(C(=O)N2CCCC2)ccc2ccccc12 | 2.3%
COc1ccc(NC(=O)c2cn(CCC#N)nc2-c2ccc([N+](=O)[O-])cc2)cc1 | -4.4%
CC1=NNC(=O)C1CCC(=O)N/N=C\c1ccc(Cl)c(Cl)c1 (stereo not drawn) | -7.6%

SMILES | inhibition
Cc1cc(S(=O)(=O)NC2CCCC2)ccc1-n1cnnn1 | 35.6% (active)
CC1(c2ccc(Cl)cc2)NC(=O)N(CC(=O)c2ccc3c(c2)OCO3)C1=O (stereo not drawn) | -2.8%
COc1ccccc1N(CC(=O)Nc1c(C)n(C)n(-c2ccccc2)c1=O)S(=O)(=O)c1ccccc1 | -3.9%
CCCn1nnnc1NC(=O)COc1ccc(Cl)cc1C | -6.9%
Cc1ccc(-n2ncc3c2CC(C)(C)CC3NC(=O)CCc2cnn(C)c2)cc1 (stereo not drawn) | 3%
O=C(CN1CCCCCC1)Nc1c(Cl)cc(Cl)cc1Cl | 37.6% (active)
COc1cc2c(cc1OC)C(/C=C/c1ccco1)=NCC2 | -4.6%
NCCCCCC(=O)N/N=C/c1ccc2nccnc2c1 | 43.2% (active)
O=C1N[C@@H](Cc2ccccc2)C(=O)N2[C@H]1C[C@]1(Br)c3ccccc3N(S(=O)(=O)c3ccccc3)[C@H]21 | -0.3%
Cc1nccn1-c1ccc(NC(=O)[C@H]2O[C@@H](n3cnc4c(N)ncnc43)[C@H](O)[C@@H]2O)cc1 | 0.8%
COc1ccccc1NC(=S)N1CCC(NC(=O)C23CC4CC(CC(C4)C2)C3)CC1 | -7.9%
O=C(/C=C(O)/C=C/c1ccc(O)cc1)/C=C/c1ccc(O)cc1 | 31.4% (active)
CCCCC(NS(=O)(=O)c1ccc(C)cc1)C(=O)Oc1ccc2c3c(c(=O)oc2c1)CCC3 (stereo not drawn) | -6.2%
COc1ccc(CN2CC(C(=O)NCCN3CCN(c4ccccc4F)CC3)CC2=O)cc1 (stereo not drawn) | -1.5%
CCOC(=O)[C@H]1[C@H]2COc3ccc(C)cc3[C@@H]2N2C(=O)CN(Cc3ccc(F)cc3)C(=O)[C@@]12C | -3.6%
CC(O)CN(Cc1ccc(Cl)cc1)CC(C)O (stereo not drawn) | 0.1%
CC(=O)c1nn(-c2ccc(C)cc2)cc1C(=O)c1cccc(Br)c1 | -8.2%
CCOC(=O)c1ccc(NC(=S)N2CCN(c3ccccn3)CC2)cc1 | -15.7%
